# Assay outcomes as filed in PubChem.
# PfHsp40 rescue = compounds rescuing yeast from Plasmodium falciparum HSP40 toxicity; S. cerevisiae expressing PfHsp40, growth rescue, ATP luminescence; hit rate 0.68% among 340,000; growth rescue, % at 12.5 µM; in the data active = growth rescue above about 28%, passing the limit was not always enough; inconclusive = no clear call, values can overlap the other calls;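 also: yeast W303a lacking pdr1 and pdr3 grown in galactose medium; growth measured after three days at 30 °C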
# RecA intein inh = inhibitors of M. tuberculosis RecA intein splicing; P9WHJ3; cell-free RecA intein splicing, fluorescence; inhibition, % (test concentration not listed); hit rate 0.75% among 290,000; AID 2221; in the data active = inhibition above about 30%; inconclusive = no clear call, values can overlap the other calls;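 also: 0% = vehicle wells and 100% = reference inhibitor control wells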
# Target sequence (P9WHJ3 whole entry, looked up): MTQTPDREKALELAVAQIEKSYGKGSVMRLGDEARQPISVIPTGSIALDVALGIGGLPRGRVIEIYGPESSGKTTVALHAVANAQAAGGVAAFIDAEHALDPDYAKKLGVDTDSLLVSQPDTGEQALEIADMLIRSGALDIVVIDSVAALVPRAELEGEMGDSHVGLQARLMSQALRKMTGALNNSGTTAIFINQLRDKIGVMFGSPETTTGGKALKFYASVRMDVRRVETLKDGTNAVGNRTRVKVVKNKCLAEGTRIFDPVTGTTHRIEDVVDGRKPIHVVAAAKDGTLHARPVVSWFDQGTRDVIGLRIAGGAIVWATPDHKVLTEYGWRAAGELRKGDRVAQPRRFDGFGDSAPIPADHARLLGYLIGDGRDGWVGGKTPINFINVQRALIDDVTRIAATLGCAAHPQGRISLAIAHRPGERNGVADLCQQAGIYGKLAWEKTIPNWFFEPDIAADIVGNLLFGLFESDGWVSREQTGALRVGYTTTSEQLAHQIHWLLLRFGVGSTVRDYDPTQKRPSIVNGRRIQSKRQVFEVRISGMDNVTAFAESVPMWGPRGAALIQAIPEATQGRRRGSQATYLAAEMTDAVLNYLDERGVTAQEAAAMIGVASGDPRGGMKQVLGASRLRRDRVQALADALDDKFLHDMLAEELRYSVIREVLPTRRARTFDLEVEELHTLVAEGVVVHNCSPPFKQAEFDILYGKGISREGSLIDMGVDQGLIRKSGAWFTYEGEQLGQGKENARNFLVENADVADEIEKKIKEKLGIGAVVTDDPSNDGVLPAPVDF
# Mtb hypoxia inh = Mtb hypoxia fluorescent reporter inhibition | fluorescence inhibition, % (test concentration not listed) | hit rate 0.1% among 300,000 | M. tuberculosis hypoxia-regulated fluorescent reporter, fluorescence; in the data active = fluorescence inhibition mostly above about 23%, no sharp cut-off; inactive = mostly below about 17%
# Mtb betalactam = beta-lactam sensitization of Mtb H37Rv; AID 434955; M. tuberculosis H37Rv growth with meropenem, percent inhibition; inhibition, % at 25 µM; hit rate 0.27% among 330,000;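 also: growth measured after seven days incubation then overnight dye step; 0% = bacteria only wells and 100% = bacteria with antibiotic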
# CCHF vOTU inh = blocks the CCHF virus ovarian tumor domain protease; CCHFV vOTU protease, Pep-AMC fluorescence; inhibition, % at 11.5 µM; hit rate 0.55% among 370,000; AID 651958; in the data active = inhibition above about 30%; also: 0% = vehicle wells with enzyme and 100% = no enzyme wells
# GFP chromo cs = counter-screen GFP chromophore formation inhibition; hit rate 83% among 2,100; AID 434968; shares compounds with RecA intein inh; cell-free GFP chromophore formation, fluorescence; EC50, µM
# Starred values were filed as active, the others as inactive; ? = inconclusive; . = no result shown. Sampled rows, rich in hits. Any-hit rate of the full collection: about 1.7%. Unless noted, no rule for the calls is given here.
SMILES,PfHsp40 rescue,RecA intein inh,Mtb hypoxia inh,Mtb betalactam,CCHF vOTU inh,GFP chromo cs
COc1ccc(OCC(=O)NN=Cc2ccsc2)cc1,.,.,19,.,.,.
CCCC(=O)OCCNc1cc(Sc2nccn2C)c2nonc2c1[N+](=O)[O-],-1,90*,24,101,27,3.9*
CCC(=O)OCCNc1cc(Sc2nc3ccccc3s2)c2nonc2c1[N+](=O)[O-],0,50*,.,97,22,4.2*
COc1cc(C(=O)O/N=C2\C=CC(=O)C=C2C)cc(OC)c1OC,-1,4,.,4,-5,.
c1ccc(CCNCc2cccs2)cc1,-1,33*,1,-3,-7,>38
N#CC(C#N)=C(Nc1ccc(F)cc1)SCc1cccc(Br)c1,3,55*,13,0,6,4.7*
CSc1nc(-c2ccccc2)nn1C(=O)c1ccc(Cl)cc1,-1,57*,.,33,13,>38
CC1=NN(c2ccc(Cl)c(C(=O)O)c2)C(=O)/C1=C\c1ccc(-c2ccc(C(=O)O)cc2)o1,0,36*,-4,.,-21,0.81*
Cc1ccc2c(c1)c1c3n2CCN(C(=O)CCl)C3CCC1 (stereo unspecified),2,73*,.,100,-15,7.3*
CCCC(=O)OCCNc1cc(SCc2ccco2)c2nonc2c1[N+](=O)[O-],-1,79*,.,100,10,8.6*
Nc1nonc1-n1nnc(C(=O)NN=Cc2ccoc2)c1-c1ccccc1,.,.,5,.,.,.
COc1ccc(C(=O)CC(=O)C(=O)Nc2cc(OC)c(OC)c(OC)c2)cc1,1,1,13,6,-8,.
CCOc1ccc(C=NNC(=O)c2cc3ccccc3cc2OC)cc1,.,.,11,.,.,.
Cc1cc(NC(=O)CSCC(=O)N2CCN(c3cccc(C(F)(F)F)c3)CC2)no1,.,-3,0,2,-15,.
Oc1cc(OCc2ccccc2)ccc1-c1[nH]ncc1-c1ccccc1,?,20,1,58,5,.
Cc1ccc(S(=O)(=O)N2C(c3ccc(C(C)C)cc3)CC=C(C(=O)O)C2c2ccc(F)cc2)cc1 (stereo unspecified),.,.,15,.,.,.
O=C1/C(=C\c2cc([N+](=O)[O-])ccc2O)SC(=S)N1Cc1ccc(Cl)cc1,0,52*,9,24,-2,35*
CC(=O)n1cc(CO)c2ccccc21,-1,.,.,-8,-5,.
O=C1CCCC=CCC(CC(=O)N(CCO)Cc2ccccc2)C(=O)NC(Cc2ccccc2)CO1 (stereo unspecified),.,.,12,.,.,.
Nc1nnc(CC(=O)NN=Cc2ccc(-c3ccccc3)o2)s1,.,.,9,.,.,.
COc1ccc(-c2csc(CCN3N=C(C)CC3=O)n2)cc1,1,86*,2,2,7,4.8*
Cc1noc(C)c1S(=O)(=O)N(C)CC1Oc2ccc(NC(=O)CCC(F)(F)F)cc2C(=O)N(C(C)CO)CC1C (stereo unspecified),.,.,21,.,.,.
CC(Sc1ccc2c(c1)OCCO2)C(=O)Nc1ccc2c(c1)OCO2 (stereo unspecified),0,6,-2,-16,10,.
COC(=O)[C@@]1(Cc2ccccc2)[C@@H]2C(=CC(=O)[C@H]2CC(=O)C(=O)N(C)C)CN1C(=O)c1ccccc1,0,70*,.,-7,.,16*
COCCN1CC(=O)N(c2cccc(C)c2C)C(c2ccc(Cl)cc2)C1=O (stereo unspecified),0,3,5,-8,-3,.
SMILES,PfHsp40 rescue,RecA intein inh,Mtb hypoxia inh,Mtb betalactam,CCHF vOTU inh,GFP chromo cs
O=[N+]([O-])c1cc(S(=O)(=O)C(F)(F)F)ccc1Sc1nc2ccccc2[nH]1,4,82*,.,94,13,1.5*
COCCOC(=O)C1=C(C)N=C2SCCC(=O)N2C1c1ccc(OC(=O)c2ccco2)cc1 (stereo unspecified),0,33*,0,11,2,>38
CC(=O)c1ccc(-c2cccc(-c3nc4ccccn4c3NC3CCCCC3)c2)cc1,?,32*,-14,98,5,0.38*
CCCCN(C)C(=O)c1ccc(Nc2nc(C(N)CCc3ccccc3)cs2)nc1 (stereo unspecified),.,.,.,.,25,.
C#CCOC(=O)c1ccccc1C(=O)n1nnc2ccccc21,-1,51*,8,31,-6,35*
COc1ccc(C=NNC(=O)c2cc(-c3ccccc3OC(C)C)nc3ccccc23)cc1CN1CCOCC1,.,.,3,.,.,.
